Compound activity: PubChem BioAssay, National Center for Advancing Translational Sciences (NCATS)
IP6K1 inhibitor: inhibitors of human IP6K1 | IP6K1 kinase, ADP-Glo luminescence, 2 h; active compounds read low | activity change, % (series mostly up to about 58 µM) | hit rate 0.81% among 140,000; in the data active means activity change below about -25%; further: on the % scale 0 is the no-effect control and ±100 the full control effect
Target sequence (Q92551 whole entry, looked up): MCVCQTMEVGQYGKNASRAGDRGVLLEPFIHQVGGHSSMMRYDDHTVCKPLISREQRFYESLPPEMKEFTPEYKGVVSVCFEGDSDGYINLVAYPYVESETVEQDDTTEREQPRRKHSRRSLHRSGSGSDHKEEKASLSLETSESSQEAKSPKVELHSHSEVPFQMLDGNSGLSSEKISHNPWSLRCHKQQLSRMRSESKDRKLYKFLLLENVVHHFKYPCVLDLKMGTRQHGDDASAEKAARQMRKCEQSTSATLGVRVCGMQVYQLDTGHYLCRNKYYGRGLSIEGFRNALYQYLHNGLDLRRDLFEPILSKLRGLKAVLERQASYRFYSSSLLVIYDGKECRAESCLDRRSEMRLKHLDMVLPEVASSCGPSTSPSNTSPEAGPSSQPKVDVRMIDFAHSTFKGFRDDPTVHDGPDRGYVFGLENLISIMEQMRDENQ
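ADP-Glo luminescence measures ADP made by human IP6K1 during a 2 h RT reaction with ATP/IP6 (mix at 1.3 mM/130 uM); top library doses 57.5 and 19.1 uM final.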
KDM5B inhibitor: KDM5B demethylase inhibition. AID 1347165. Potency, µM (top dose mostly 57.7 µM), usual class: inhibitors. hit rate 2.6% among 220,000. Q9UGL1. KDM5B demethylase, FDH-coupled NADH fluorescence (FDH is formaldehyde dehydrogenase); further: potency means the concentration at half of the fitted maximal effect; 0% is about no effect; nearly all actives have a fitted effect of over 70% in size
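Here, H3K4me3 peptide (12.5 µM in substrate mix) is demethylated by KDM5BΔAP, 200 nM final, after 10 min compound exposure. Formaldehyde product is coupled through FDH (0.25 U/mL in mix) to NADH fluorescence; 30-min ΔRFU feeds dose-response curves.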
IP6K1 inh cnf: confirmation of human IP6K1 inhibitors; Potency, µM (highest dose often 49 µM), for inactives: top-dose activity change, negative = inhibition, usual class: inhibitors; recombinant IP6K1 kinase, ADP-Glo luminescence, 2 h; shares compounds with IP6K1 inhibitor; hit rate 13% among 1,200; AID 1645852; further: potency means the concentration at half of the fitted maximal effect; on the % scale 0 is the no-effect control and ±100 the full control effect; nearly all actives have a fitted effect of over 65% in size
An asterisk follows results filed as active; i = inactive; u = inconclusive; x = no result given; ! = a repeat was not active. An excerpt weighted towards active compounds, which were near 2.8% of everything screened. Unless noted, the call rests on the fitted dose curve; in most records, active means well fitted inhibition curve with a large enough effect; inconclusive means small, poorly fitted or top-dose-only effect; inactive means no such curve, though single readings can be large or run the other way.

SMILES | IP6K1 inhibitor | KDM5B inhibitor | IP6K1 inh cnf
COc1ccc(-c2nc(SCC(=O)Nc3cccc(C(C)=O)c3)n[nH]2)cc1 | -33* | i | u
O=C(c1cccc2nccnc12)N1CCOC(C(F)(F)F)C1 (stereo not drawn) | 14 | i | x
COCCCNc1nc(NCc2ccc(C)cc2)c2cnn(C)c2n1 | -36* | u | -8%
NCCCN1C(=O)CC[C@H]2CN(C(=O)c3coc4ccccc34)CC[C@H]21 | -8 | i | x
COc1cccc(-c2ccnc(-c3nnc(C)n3CCN3CCOCC3)c2)c1 | -9 | u | x
Cn1ncc2c(C(=O)N3CCCC3)cc(-c3cccc(F)c3)nc21 | 11 | x | x
CCc1cccc2c(C(=O)C(=O)Nc3cccc(Cl)c3)c[nH]c12 | x | i | x
COc1ccc2c(CCNC(=O)c3ccccc3OC)c[nH]c2c1 | x | i | x
COc1ccccc1OC1(C(=O)O)CCN(Cc2cnn(C)c2C)CC1 | -29* | u | -3%
CC(=O)c1nnn(-c2nc(N3CCCC3)nc(N3CCCC3)n2)c1C | x | i | x
O=C(NCCc1ccc(O)cc1)C1CCN(c2nc(Cl)nc3nc[nH]c23)CC1 | x | i | x
COc1ccc(CC(=O)NC2CCCN(Cc3cccc(-c4ccc(C)c(Cl)c4)c3)C2)cc1 (stereo not drawn) | -4 | x | x
CN(C)C[C@@H]1CN(c2ccncn2)C[C@H]1NC(=O)NC1CCCCC1 | -2 | i | x
COc1ccc(C(C)=O)cc1COC(=O)C1(c2cccc(F)c2)CCCC1 | x | i | x
c1cn(-c2ccc(OCC3CCCO3)cc2)c(-c2cc3n(n2)CCNC3)n1 (stereo not drawn) | -3 | u | x
O=C1c2cnc(-c3cccc(CO)c3)nc2OCCN1c1ccccc1 | -40* | i | u
Cc1ccc(-c2ccc3c(n2)CN(C)C(=O)CO3)cc1 | -10 | i | x
O=C(CN1C(=O)COc2ccc(S(=O)(=O)NC3CCCC3)cc21)Nc1ccc(Cl)cc1F | -28* | i | 13%
CC(C)CN(C1CCOCC1)C1CN(C(=O)Nc2ccccc2)C1 | 3 | x | x
Cc1ccc2[nH]cc(CCNC(=O)c3ccc(C(F)(F)F)cc3)c2c1 | x | i | x
Cc1cccc(Nc2c3c(nc4nncn24)CCC3)c1C | -27* | i | -3%
COc1ccc(S(=O)(=O)N(CC(=O)NCc2ccccc2)c2ccc(C)cc2)cc1OC | -26* | i | -4%
COc1ccc(NC(=O)Nc2c(NC3CCCCC3)c3ccccc3oc2=O)cc1 | x | i | x
CCOc1cccc2sc(N(CCN(C)C)C(=O)c3ccc4c(c3)OCCO4)nc12 | x | i | x
FC(F)(F)c1ccccc1-c1nc(NCc2cccs2)c2ccccc2n1 | x | x | -3%
SMILES | IP6K1 inhibitor | KDM5B inhibitor | IP6K1 inh cnf
CC(C)c1cc(C(=O)N2CC[C@H](N3CCOCC3)[C@H](CCCO)C2)nc(N)n1 | 7 | i | x
COc1ccc(OC)c(CN2CCNc3cc(-c4ccnc(C)c4)ncc3C2)c1 | -27* | i | 3%
Cc1ccc(-c2cc(C(=O)N3CCOCC3)c3cnn(C)c3n2)cc1 | 8 | x | x
CC(=O)c1ccc(NC(=O)CSc2nnc(N)s2)cc1 | -31* | i | -16%
CN(c1cc(=O)c2ccnc(-c3cccc(C(F)(F)F)c3)c2o1)C1CCOCC1 | -34* | 28µM* | u
CCc1ccc(CNC(=O)C2CCN(C(=O)N3CC(CC)Oc4ccc(C)cc43)CC2)cc1 (stereo not drawn) | 4 | i | x
c1ccc(-c2cc3c(cn2)NCCN(Cc2ccsc2)C3)cc1 | -25* | 35µM* | -9%
CC(C)c1ccc(C(=O)Cn2cnc3c2c(=O)n(C)c(=O)n3C)c(C(C)C)c1 | x | i | x
O=[S+]([O-])(c1cccc(C(F)(F)F)c1)N1CCN(Cc2ccccc2-c2cccnc2)CC1 | 11 | x | x
COc1ccccc1NC(=O)C1=C(C)Nc2nc3ccccc3n2C1c1cccc(Br)c1 (stereo not drawn) | -26* | u | -2%
Cc1ccc(CSc2oc(-c3ccco3)nc2S(=O)(=O)c2ccc(Br)cc2)cc1 | -32* | u | -5%
CC(C)OCCNc1nccc(C2(c3ccccc3Cl)CCNCC2)n1 | -16 | u | x
O=C(O)CCn1cnc2onc(-c3ccccc3Cl)c2c1=O | -42* | u | -12%
Cc1ccc(C(=O)CCC(=O)O)s1 | x | i | x
O=C(Nc1ccc2nn(-c3ccc(F)cc3)nc2c1)c1cccc2c(Cl)cccc12 | -28* | i | 34%
O=C(c1ccoc1)N1CCC(Oc2ccccc2-c2nc(-c3ccccc3)no2)C1 (stereo not drawn) | -9 | x | x
Cc1cccc(-c2nnc(SCCC(=O)O)o2)c1 | -37* | u | u
COc1ccc(CN2CCOc3nc(-c4cccc(NC(C)=O)c4)ncc3C2=O)cc1 | 4 | u | x
CN(Cc1ccccc1)C(=O)C1CCCN(Cc2cccc(-c3ccsc3)c2)C1 (stereo not drawn) | -5 | x | x
CN1c2cccnc2CN(C2CCCCC2)CC[C@H]1CO | -5 | i | x
Cc1ccccc1NC1(c2nnnn2-c2ccccc2C)CCCC1 | x | i | x
Cc1ccc(CSc2ncc(Cl)c(C(=O)Oc3ccc(F)cc3)n2)cc1 | -25* | u | 13%
CC(C)c1ccc(S(=O)(=O)NCC(c2cccs2)N(C)C)cc1 (stereo not drawn) | x | i | x
O=C(NCc1nnc2c(-c3nc(C4CC4)no3)cccn12)c1c(F)cccc1Cl | 22 | u | x
CN1CCC2(C1)CN(Cc1ccccc1)c1ccc(C(=O)NCCOc3ccccc3)cc12 (stereo not drawn) | -1 | 28µM* | x
SMILES | IP6K1 inhibitor | KDM5B inhibitor | IP6K1 inh cnf
O=C(CN1CCN(c2ccccn2)CC1)Nc1cc(F)ccc1F | x | i | x
CCC(CC)NC(=O)CN1C(=O)C(Oc2ccc(F)cc2)C12CCCCC2 (stereo not drawn) | -5 | x | x
CCC(C(=O)N1CCN(c2cc(Cl)ccc2C)CC1)n1nc(C)n2c(cc3occc32)c1=O (stereo not drawn) | -26* | u | 2%
Cc1ccc(C(=O)O)cc1NC(=O)c1cccc(C(=O)Nc2cc(C(=O)O)ccc2C)c1 | x | i | x
COCCNC(=O)C1CCCCN1Cc1ccc(-c2cccs2)cc1 (stereo not drawn) | -9 | x | x
COC(=O)c1ccc2oc(=O)c(S(=O)(=O)c3ccc(F)cc3)cc2c1 | x | i | x
O=C(Cc1c[nH]c2ccccc12)Nc1nc2ccc(F)cc2s1 | x | i | x
CCCCCCNC(=O)Cc1csc2nc(C)c(-c3cc(C)n(-c4ccccc4F)n3)c(=O)n12 | -6 | u | x
COc1ccc(NC(=O)N2C[C@@H]3C[C@H](C2)c2ccc(NS(=O)(=O)c4cccc(F)c4)c(=O)n2C3)cc1 | -7 | u | x
COC(=O)c1c(NC(=O)COc2ccc(OC)cc2)sc2c1CCC(C)C2 (stereo not drawn) | -38* | u | -12%
Nc1cccc(-c2ccc(N3CCCCC3)nn2)c1 | -27* | i | u
CCOC(=O)c1cccc(NC(=O)N2CC[C@@H](CC(=O)Nc3nccs3)[C@@H](CC)C2)c1 | -35* | i | u
C=CC(=O)Nc1cc(Nc2ncc(Cl)c(-c3c[nH]c4ccccc34)n2)c(OC)cc1N(C)CCN(C)C | -26* | x | u
Cc1cccc(-c2nc3ccc(C(=O)NC4CC4)cc3o2)n1 | -16 | x | x
O=C(OCc1nc2ccccc2s1)C1=NN(C2CCS(=O)(=O)C2)C(=O)CC1 (stereo not drawn) | x | i | x
CCONC(=O)CSCc1ccc(C)cc1 | x | i | x
Cc1cc(CS(=O)(=O)c2ccccc2)cc(OCc2ccc(CN3CCC[C@@H]3CO)cc2)c1 | -41* | x | 9%
